# Assay outcomes deposited in PubChem by National Center for Advancing Translational Sciences (NCATS).
# Most compounds without a hit are left out; they make up all but 3.3% or so of the library.
# AmpC no deterg: AmpC beta-lactamase inhibition without detergent; P00811; AmpC nitrocefin hydrolysis, absorbance 480 nm, 0.0001% Triton; Potency, µM (top dose mostly 57.1 µM), inactives show at the highest dose activity change, negative = inhibition, actives largely listed as inhibitors; 0.52% of 330,000 active; AID 485341;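 note: plate controls were no compound for no effect and no enzyme for full effect; nearly all actives have a fitted effect of over 20% in size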
# Target sequence (P00811 whole entry, looked up): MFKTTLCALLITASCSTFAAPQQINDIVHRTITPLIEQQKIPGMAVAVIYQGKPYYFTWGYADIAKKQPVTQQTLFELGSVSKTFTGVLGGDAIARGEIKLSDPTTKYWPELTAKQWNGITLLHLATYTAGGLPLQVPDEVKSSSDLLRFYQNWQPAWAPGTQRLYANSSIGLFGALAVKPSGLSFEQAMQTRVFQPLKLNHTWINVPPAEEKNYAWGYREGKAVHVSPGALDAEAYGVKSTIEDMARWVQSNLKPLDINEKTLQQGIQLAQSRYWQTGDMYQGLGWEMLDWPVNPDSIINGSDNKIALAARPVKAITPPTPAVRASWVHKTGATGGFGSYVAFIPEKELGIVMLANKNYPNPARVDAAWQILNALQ
#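 20 mM phosphate pH 7.0 + 0.01% (detergent screen) or 0.0001% Triton X-100; 5.3 nM AmpC reagent; cpd preinc 15 min RT; nitrocefin (800 uM stock) to start; A480 q20 s × 4 min; Activity was normalised to no-enzyme and no-compound control wells.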
# AmpC detergent: AmpC beta-lactamase inhibition with detergent present. AmpC hydrolysis of nitrocefin, absorbance 480 nm, 0.01% Triton. Potency, µM (doses to about 114 µM), for the others: top-dose activity change, negative = inhibition, usual class: inhibitors. 0.041% of 370,000 active;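 note: 0% = no-compound wells and -100% = no-enzyme wells; nearly all actives have a fitted effect of over 25% in size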
#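 20 mM phosphate pH 7.0 + 0.01% (detergent screen) or 0.0001% Triton X-100; 5.3 nM AmpC reagent; cpd preinc 15 min RT; nitrocefin (800 uM stock) to start; A480 q20 s × 4 min; Activity was normalised to no-enzyme and no-compound control wells.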
# Sm TGR block: inhibitors of Schistosoma mansoni thioredoxin glutathione reductase; 3% of 360,000 active; Q962Y6; Potency, µM (highest dose often 114 µM), without a hit: at the top dose activity change, negative = inhibition, most hits filed as inhibitors; purified TGR, DTNB reduction, TNB absorbance 405 nm; note: nearly all actives have a fitted effect of over 60% in size
#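 Kinetic colorimetric format: TGR-catalysed, NADPH-driven DTNB reduction monitored via TNB absorbance. Enzyme dispensed at 20 nM; compound exposure 15 min at room temperature before reaction start.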
# The depositor's hits bear a star; ? = inconclusive; / = not tested or not shown; [ ] = another dose, or the depositor's remark. Calls come from the whole dose curve; as a rule, active = well fitted curve in the direction sought with a large enough effect; inconclusive = small, poorly fitted or top-dose-only effect, or another doubt; inactive = no such curve, though single readings can be large; an effect the other way counts as inactive or inconclusive. Unless noted, % is set by controls: 0 for no effect and ±100 for the full control effect; potency is the fitted concentration of half-maximal effect.
SMILES,AmpC no deterg,AmpC detergent,Sm TGR block
Cc1ccccc1NC(=O)C1CCC(CNS(=O)(=O)c2ccc3c(c2)C(C)(C)C(=O)N3C)CC1 (stereo not drawn),/,1%,24%
CCOC(=O)c1cc(-c2ccc(OC)cc2)n(CCC(=O)Nc2ccccc2OC)c1C,/,-9%,0%
CC1CN(C(=O)C(c2ccccc2)c2ccccc2)CC(C)O1 (stereo not drawn),3%,?,-27%
COc1ccc(CNC(=O)Cn2c(SCC(=O)N(C)c3ccccc3)nc3ccccc32)cc1,/,13%,4%
Cc1ccccc1CNC(=O)c1ccc(CS(=O)Cc2ccc(Cl)cc2)o1 (stereo not drawn),/,24%,-4%
Cc1ccc(C(=O)NCC(c2ccc3c(c2)OCO3)N2CCOCC2)cc1 (stereo not drawn),/,3%,7%
O=S(=O)(c1ccc(OC(F)(F)F)cc1)N1CCC(c2nc3ccccc3s2)CC1,/,4%,-1%
CCOC(=O)Cn1nc(N2CCN(c3ccc(F)cc3)CC2)ccc1=O,/,0%,6%
COc1ccc(C(C)=O)cc1Cn1c(=O)cc(C)[nH]c1=O,-4%,-5%,40µM*
CCOc1ccc2c(c1)[C@@H]1C=CC[C@@H]1[C@H](c1ccccc1Cl)N2,/,1%,-7%
O=C1CC(N(O)c2ccccc2)C(=O)N1c1cc(Cl)cc(Cl)c1 (stereo not drawn),-41%,?,?
COc1cccc(-c2cn3c(n2)sc2cc(C(=O)NCCc4ccc(OC)c(OC)c4)ccc23)c1,/,20%,0%
Cc1cccc(NC(=O)CN2C(=O)N/C(=C\c3cccn3-c3cccc(C(=O)O)c3)C2=O)c1,-14%,-5%,-1%
Cc1ccc(NC(=O)NNS(=O)(=O)c2ccc(Br)cc2)cc1,-22%,-14%,-16%
COc1ccccc1NC(=O)CSc1nccc(-c2ccco2)n1,-40%,-4%,25µM*
CCc1c(C)c(C#N)c2[nH]c3ccccc3n2c1=S,-35%,-5%,0.56µM*
O=C(NC(=S)NCc1ccco1)c1ccc(Br)cc1,-36%,-14%,50µM*
COc1ccc(N(Cc2cccs2)C(=O)Nc2ccccc2)cc1,/,34%,2%
CCN1CCN(c2nc3c(S(=O)(=O)c4ccc(Br)cc4)nnn3c3ccsc23)CC1,/,13%,3%
CCOc1ccc(NC(=S)Nc2ccc(Br)cc2Cl)cc1,-15%[2.29 µM],?,-27%
Cc1cc(Br)ccc1NC(=O)c1cn(C2CCCC2)c(=O)c2c1c1ccccc1n2C,/,17%,8%
Cc1cccc(Cc2c(C)nc3nc(SCC(=O)NCc4ccco4)nn3c2C)c1,22%,3%,35µM*
O=C(Nc1ccc2nc(-c3ccco3)c(-c3ccco3)nc2c1)N1CCN(c2ccccn2)CC1,-6%,1%,2µM*
NC(=O)c1ccc(NC(=O)COC(=O)c2c3c(nc4ccccc24)/C(=C\c2cccs2)CCC3)cc1,3.2µM*,-3%,-7%
C=CCn1c(O)c(N=Nc2ccccc2C)c2ccccc21,-27%,10%,18µM*
SMILES,AmpC no deterg,AmpC detergent,Sm TGR block
CCOC(=O)C1CCN(C(c2ccc(C)cc2)c2c(O)cc(C)n(CCOC)c2=O)CC1 (stereo not drawn),/,17%,7.9µM*
Cc1ccccc1CNC(=O)C(=O)NCC(c1cccs1)S(=O)(=O)c1ccc(Cl)cc1 (stereo not drawn),/,3%,?
COC(=O)c1ccc2c(c1)N(CC(=O)Nc1cccc(C(F)(F)F)c1)C(=O)c1ccccc1S2,/,4%,-1%
O=C1NC(=O)N(Cc2ccco2)C(=O)/C1=C/C=C/c1ccco1,13µM*,-10%,2µM*
O=C(Nc1ccc(F)cc1F)c1ccc2c(c1)CCN2S(=O)(=O)c1ccc(Cl)cc1,/,15%,8%
COc1c(C)cc(S(=O)(=O)NCCc2c(C)[nH]c3ccccc23)c(C)c1C,/,1%,3%
O=C(NC1CCCCC1)c1ccc(CS(=O)Cc2ccccc2Cl)o1 (stereo not drawn),29%,3%,45µM*
OCCN1CCN(c2ncnc3nc[nH]c23)CC1,45µM*,?,4%
Cc1ccc(-n2nc3c(c2NC(=O)c2ccco2)CS(=O)(=O)C3)cc1,-23%,-2%,?
CCN(CC)C(=O)c1sc2c(c1C)c(=O)n(-c1ccc(C)c(C)c1)c(=O)n2Cc1cc(=O)n2ccccc2n1,/,4%,10%
COc1ccc(-n2cc(CNCCCN3CCCC3=O)c(-c3ccccc3Cl)n2)cc1,40%,2%,45µM*
COc1cccc(CNC(=O)c2ccc(-c3nc(COc4ccccc4)c(C)o3)cc2)c1,/,14%,4%
COc1cc(OC)cc(-c2nc3nc(C)c(CCC(=O)Nc4ccc(F)cc4F)c(C)n3n2)c1,/,-8%,-18%
COc1ccc(Cl)cc1NC(=S)Nc1cccc(C)c1,-29%,1%,-1%
O=C1CN(C(=O)COc2ccc(Cl)cc2Cl)C(c2ccccc2)c2cc(F)ccc2N1 (stereo not drawn),/,7%,6%
Cc1oc(-c2ccc(C(=O)NCc3ccccc3)cc2)nc1CS(=O)(=O)c1ccccc1,/,?,-29%
CC(C)OC(=O)/C(=C/c1ccco1)c1ccccc1,7%,-8%,10µM*
Cc1nc(N2CCN(C)CC2)c2c3c(sc2n1)CCCC3,10%,8%,6%
Cc1ccc(/C=N/NS(=O)(=O)c2ccc([N+](=O)[O-])cc2)o1,-17%,1%,-32%
CCOC(=O)c1c(C)oc2c1c1c(c3ccccc32)OCN(Cc2cccnc2)C1,128%,8%,0.35µM*
Cc1[nH]c2ccccc2c1C(O)c1ccncc1 (stereo not drawn),-7%,-1%,25µM*
Cc1sc2c(c1C)c(=O)n(CCc1ccccc1)c(=O)n2Cc1ccc(C(C)(C)C)cc1,/,21%,14%
CC(C)CN1CCN(CC#Cc2ccccc2)CC1CCO (stereo not drawn),4%,4%,-30%
COc1cccc(C(=O)Nc2cccc(C(=O)OCc3cc(=O)n4nc(C5CC5)sc4n3)c2)c1,/,-9%,-7%
COc1ccc2c(CNCc3ccc(Cl)cc3)c(C(=O)O)n(Cc3ccccc3C)c2c1,/,21%,-7%
Cc1[nH]c(=O)c(C(=O)/C=C/c2ccccc2F)c2c1CCCC2,-20%,-2%,100µM*
CCOc1ccc(C2C3=C(CCCC3=O)Nc3ccc4ncccc4c32)cc1 (stereo not drawn),-1%,4%,18µM*
COc1ccc(Cn2c(CCC(=O)NCc3cccc(Cl)c3)nc3cccnc32)cc1,/,?,-1%
